From PubChem
DUX4 inh: inhibitors of DUX4-driven ZSCAN4 reporter expression, primary screen, 293T cells, Gaussia and Italica luciferase | 293T-iDUX4 ZSCAN4-Gaussia luciferase reporter, 24 h; hits give low values | activity change, negative = inhibition, % (no concentration beside the values) | 0.8% of 37,000 active;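 active = mean inhibition of at least 10% in the main channel, exceeding the control channel by a set limit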;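 also: 0% = median of neutral control wells and -100% = median of positive control wells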
Starred values were filed as active, the others as inactive; ! = not active in a repeat. Shown is part of a subset that was picked to be rich in hits.

SMILES	DUX4 inh
CCNC(=O)[C@H]1[C@H](CO)[C@H]2Cn3c(ccc(C4=CCCCC4)c3=O)[C@H]2N1Cc1ccc2c(c1)OCO2	-2.7
O=C(CC(F)(F)F)N1C[C@@H]2[C@H](c3ccccc31)[C@@H](CO)N2CC1CCCCC1	-3.2
CCC(=O)N1CC(=O)N2[C@H](CO)[C@H](c3ccc(-c4cccnc4)cc3)[C@H]2C1	19.5
Cc1ccc(-c2ccccc2[C@H]2[C@@H](C#N)N(C(=O)NC3CCCC3)[C@H]2CO)cc1	-7.8
CO[C@@H](CN(C)S(=O)(=O)c1ccccc1)[C@@H](C)CN(Cc1ccccc1Cl)[C@@H](C)CO	-0.1
COc1ccccc1CN(C)C[C@H]1OCc2ccccc2-c2c(n(C)c3ccccc23)C(=O)N([C@H](C)CO)C[C@H]1C	-2.8
O=C(C[C@H]1C[C@@H]2c3cc(NC(=O)CC4CC4)ccc3O[C@@H]2[C@H](CO)O1)NCc1ccncc1	-0.7
Cc1ccccc1-c1ccc([C@@H]2[C@@H](CO)N3CCCCN(C(=O)Nc4cccc(F)c4)C[C@@H]23)cc1	-26.8*
O=C(Nc1cccc(F)c1)N1CCCCN2[C@H](C1)[C@@H](c1ccc(-c3ccncc3)cc1)[C@@H]2CO	6.6
COc1cccc(CN2CCCCN3[C@H](C2)[C@@H](c2ccc(C#Cc4cccnc4)cc2)[C@@H]3CO)c1	-17.0*
C/C=C/c1ccc(C2[C@@H]3CN(Cc4cccc(OC)c4)C[C@H]2N3)cc1 (some centres not stated)	-5.0
COc1ccc(C#Cc2ccc([C@@H]3[C@@H](CO)N4CCCCN(Cc5ccncc5)C[C@H]34)cc2)cc1	-25.7*
CCC(=O)N1CC[C@@H]2[C@H](CO)Nc3ccc(C#Cc4ccc(OC)cc4)cc3[C@@H]21	3.3
COCC(=O)N1CC(=O)N2[C@H](C1)[C@H](c1ccc(-c3ccncc3)cc1)[C@@H]2CO	14.8
O=C(C[C@@H]1C[C@@H]2c3cc(NC(=O)Cc4ccncc4)ccc3O[C@@H]2[C@H](CO)O1)NCc1ccccn1	0.6
COc1ccc([C@@H]2CC=CC[C@@H](C)Oc3ccccc3C(=O)N(C)[C@@H](C)C(=O)N2)c(OC)c1 (mixture of isomers)	1.8
c1ncc(-c2ccc(C3[C@@H]4CN(Cc5ccc6c(c5)OCO6)C[C@H]3N4)cc2)cn1 (some centres not stated)	-3.5
CCCC(=O)N1CC2(CCN(Cc3cccnc3)CC2)c2c([nH]c3cc(OC)ccc23)[C@H]1CO	16.5
CS(=O)(=O)N1CCCCN2[C@H](CO)[C@H](c3ccc(-c4cccc(C#N)c4)cc3)[C@@H]2C1	14.5
CCS(=O)(=O)N1[C@@H](CO)[C@H](c2ccccc2)C12CN(C(=O)C1CCCC1)C2	10.3
Cc1ccccc1S(=O)(=O)N1CCCCN2[C@H](C1)[C@@H](c1ccc(-c3cccc(F)c3)cc1)[C@@H]2CO	7.5
COc1ccc2c3c([nH]c2c1)[C@H](CO)N(Cc1cccc(Cl)c1)CC31CN(C)C1	-6.9
N[C@@H]1CC[C@@H](CCn2cc(-c3ccccn3)nn2)O[C@H]1CO	-1.9
CO[C@@H]1CN(C)C(=O)c2ccc(NC(=O)c3cccc(F)c3)cc2OC[C@H](C)N(CC2CC2)C[C@H]1C	-6.3
CCCNC(=O)N1CC2(CN(S(=O)(=O)c3cccc(OC)c3)C2)c2c(n(C)c3cc(OC)ccc23)[C@H]1CO	3.8
SMILES	DUX4 inh
C[C@H]1CC=CC[C@@H](c2ccc(F)cc2)NC(=O)[C@H](C)N(C)C(=O)c2ccccc2O1 (mixture of isomers)	-1.0
COc1ccccc1CN1CC2(C1)[C@@H](c1ccccc1)[C@@H](CO)N2Cc1ccccc1	-54.8*
CO[C@H]1CN(C)C(=O)c2cc(NC(=O)c3cc(C)on3)ccc2OC[C@H](C)N(C)C[C@@H]1C	-1.9
O=C(NC[C@@H]1[C@H](c2ccccc2)[C@@H](CO)N1C(=O)Cc1cccnc1)C1CCC1	5.8
C/C=C/c1ccc(C2[C@@H]3CN(S(=O)(=O)c4ccccc4F)C[C@H]2N3)cc1 (some centres not stated)	-6.0
CC(=O)N1[C@H](CO)[C@@H](c2ccccc2)C12CN(Cc1nccs1)C2	-0.1
COc1ccc(-c2ccc(C3[C@@H]4CN(C(=O)c5cnccn5)C[C@H]3N4)cc2)cc1 (some centres not stated)	-32.2*
CCC(=O)N1CC2(C1)CN(C(=O)NC1CCCC1)[C@@H](CO)c1c2c2ccc(OC)cc2n1C	4.6
CCC(=O)N1CC2(C1)[C@H](c1ccccc1)[C@@H](CO)N2Cc1ccccc1F	3.2
C[C@H]1C/C=C\C[C@@H](c2ccc3c(c2)OCO3)NC(=O)[C@H](c2ccccc2)CC(=O)N1	2.2
O=C(NC1CCCC1)N1CC2(C1)[C@H](c1ccccc1)[C@H](CO)N2CC1CCCC1	-9.4
O=C(C[C@H]1CC[C@H]2[C@@H](COC[C@H](O)CN2CC2CCOCC2)O1)NCc1ccc(Cl)cc1	-28.8*
C[C@@H](O)C#Cc1ccc([C@H]2[C@@H](CO)N3CCCCN(C(=O)c4ccc5c(c4)OCO5)C[C@@H]23)cc1	22.1
COc1cccc(S(=O)(=O)N2CCCCN3[C@@H](CO)[C@@H](c4ccc(C#CCC(C)C)cc4)[C@@H]3C2)c1	-29.8*
CNC[C@H]1OCc2ccccc2-c2c(n(C)c3ccccc23)C(=O)N([C@@H](C)CO)C[C@H]1C	8.9
COc1ccccc1S(=O)(=O)N1C[C@@H]2N[C@H](C1)C2c1ccc(-c2ccccc2C)cc1 (some centres not stated)	-42.1*!
O=C(NC1CCCCC1)N1CC2(C1)[C@H](c1ccccc1)[C@@H](CO)N2CC1CC1	0.7
CCCNC(=O)c1cc2c(c(-c3cccc(-c4ccncc4)c3)n1)[C@@H](CCO)N(S(=O)(=O)CC)C2	-0.5
Cc1ccccc1-c1ccc([C@@H]2[C@@H](CO)N3C(=O)CN(S(C)(=O)=O)C[C@@H]23)cc1	7.0
CN(C)C(=O)c1cccc(-c2ccc([C@H]3[C@@H](CO)N4CCCCN(C(=O)C5CCC5)C[C@@H]34)cc2)c1	12.7
C[C@@H]1CN([C@@H](C)CO)C(=O)c2c(c3ccccc3n2C)-c2ccccc2CO[C@@H]1CN(C)Cc1ccc(O)cc1	-9.0
Cc1noc(C)c1NC(=O)Nc1ccc2c(c1)C(=O)N([C@H](C)CO)C[C@H](C)[C@H](CN(C)C(=O)Nc1cccc3ccccc13)O2	-4.5
COc1ccc(S(=O)(=O)N2CCCCN3[C@H](C2)[C@H](c2ccc(C#CC(C)C)cc2)[C@@H]3CO)cc1	8.2
O=C1N[C@H](c2ccccc2)COCc2cnnn2CC[C@H]1Cc1ccc(C(F)(F)F)cc1	-4.2
O=C(C[C@@H]1CC[C@H]2[C@@H](COC[C@H](O)CN2Cc2cccc(C(F)(F)F)c2)O1)NCCc1ccncc1	-2.2
C[C@@H](NC(=O)C[C@@H]1C[C@H]2c3cc(NC(=O)C4CCOCC4)ccc3O[C@H]2[C@@H](CO)O1)c1ccccc1	-2.0
Cc1ccc(-c2ccc([C@@H]3[C@@H](CO)N4CCCCN(S(=O)(=O)c5ccccc5C)C[C@H]34)cc2)cc1	-24.5*
CCNC(=O)[C@H]1[C@H](CO)[C@H]2Cn3c(ccc(-c4cccnc4)c3=O)[C@@H]1N2Cc1ccccc1	6.2
C/C=C/c1ccc([C@@H]2[C@@H](CO)N3CCCCN(C(=O)Nc4ccc(OC)cc4)C[C@@H]23)cc1	-26.5*
